High-throughput results deposited in PubChem by The Scripps Research Institute Molecular Screening Center.
A selection: hits, their analogues and other compounds. The true share with any hit is near 3.4%.
GPR151 ag: activates the human receptor GPR151 | actives 1% (n = 650,000) | Q8TDV0 | AID 1508602 | PathHunter beta-arrestin GPR151 cells, luminescence | activation, % at 11.2 µM; in the data active = activation above about 4.9%;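 also: 0% = median of compound wells and 100% = cells with positive control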
MITF primary: human MITF inhibition, primary screen; O75030; AlphaScreen MITF homodimerization, bead proximity signal; inhibition, % at 2.6 µM; actives 0.91% (n = 650,000); in the data active = inhibition above about 50%;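 also: 0% = vehicle wells with protein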
TEAD-YAP block: TEAD-YAP interaction inhibition. HEK-TIYL cells, TEAD-Gal4/YAP UAS-luciferase luminescence. inhibition, % at 9.12 µM. actives 1.4% (n = 640,000). AID 1259422; in the data active = inhibition above about 32%;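 also: 0% = median of test compound wells and 100% = reference inhibitor wells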
FBW7 activator: human FBW7 E3 ligase activation, primary screen; AlphaScreen FBW7–phospho-cyclin E peptide binding, activator screen; normalized activity (activation), % at 26.1 µM; actives 0.13% (n = 650,000); Q969H0; AID 1259310; in the data active = normalized activity above about 1.9%;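 also: purified mutant Fbw7 with reduced substrate affinity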
Target sequence (Q969H0 whole entry, looked up): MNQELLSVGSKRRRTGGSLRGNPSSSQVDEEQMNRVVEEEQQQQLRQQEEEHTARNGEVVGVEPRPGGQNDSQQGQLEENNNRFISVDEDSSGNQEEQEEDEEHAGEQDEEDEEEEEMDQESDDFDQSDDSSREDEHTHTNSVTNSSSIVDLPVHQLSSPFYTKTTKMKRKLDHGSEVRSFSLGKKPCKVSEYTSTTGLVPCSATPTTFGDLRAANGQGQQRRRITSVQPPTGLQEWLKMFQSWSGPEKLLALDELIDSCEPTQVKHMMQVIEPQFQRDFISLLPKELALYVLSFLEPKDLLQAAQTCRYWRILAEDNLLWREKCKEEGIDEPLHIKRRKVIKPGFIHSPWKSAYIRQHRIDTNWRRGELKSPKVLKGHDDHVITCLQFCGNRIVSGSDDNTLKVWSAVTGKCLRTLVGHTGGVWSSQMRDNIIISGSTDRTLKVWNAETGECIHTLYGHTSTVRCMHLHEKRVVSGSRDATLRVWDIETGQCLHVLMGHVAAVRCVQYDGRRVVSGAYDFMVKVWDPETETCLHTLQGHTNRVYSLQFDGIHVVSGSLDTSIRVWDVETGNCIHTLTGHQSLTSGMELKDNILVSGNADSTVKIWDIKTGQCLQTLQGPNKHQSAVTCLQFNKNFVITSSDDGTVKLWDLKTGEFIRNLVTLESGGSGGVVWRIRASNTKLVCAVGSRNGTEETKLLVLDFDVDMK
GPR151 confirm: human GPR151 activation, confirmation screen. activation, % at 11.2 µM. shares compounds with GPR151 ag. GPR151 PathHunter beta-arrestin cells, luminescence, 90 min; % of EA-reagent control over plate median. 6,700 tested, under 10 active;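 active = mean percent activation across replicates above the confirmation screen cutoff of 4.91%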
GPR119 counter: activates human GPR119 in a GPR151 counter-screen; shares compounds with GPR151 ag; GPR119 PathHunter beta-arrestin cells, luminescence, 90 min; 0 = compound-well median, 100 = enzyme-acceptor control; activation, % at 11.2 µM; actives 0.3% (n = 6,700); AID 1508611;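 active = mean percent activation in the counterscreen above 29.09%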;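 also: counterscreen on off-target GPR119 to flag nonselective hits from the GPR151 activator screen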
An asterisk follows results filed as active; . = not tested or not shown; ! = not active in a repeat.

SMILES	GPR151 ag	MITF primary	TEAD-YAP block	FBW7 activator	GPR151 confirm	GPR119 counter
O=C(c1ccco1)N1CCN(c2nccn3c(-c4cccc(Cl)c4)cnc23)CC1	6.9*	18.0	-0.6	0.1	1.3	21.4
Cc1noc(C)c1-c1cc(NCCCN2CCCC2=O)ncn1	5.9*	2.3	-3.5	-0.1	-0.7	-6.6
Cc1ccc(SCC(=O)NC2CC2)cc1	-0.5	15.1	-19.2	0.1	.	.
CCOc1ccccc1N(CC(=O)Nc1ccccc1OC)S(C)(=O)=O	8.9*	-0.3	-2.9	0.0	-0.4	-9.2
CCCCNC(=S)NNC(=O)C(=O)NNC(=S)NCCCC	6.4*	23.9	4.7	-0.1	0.0	5.1
CCOCCCNC(=O)c1cc([N+](=O)[O-])ccc1Cl	22.7*	10.5	6.3	-0.1	0.7	-4.5
Cc1cc(C)n(-c2cc(NCCO)nc(C)n2)n1	10.7*	-3.3	2.5	0.2	0.4	-10.8
O=C(CCCc1ccccc1)NCCOc1ccccc1	5.2*	6.1	-7.1	0.3	-0.5	-1.3
CC(C)Cc1cc(C(=O)NCC2CCC3(CCN(Cc4cccnc4)CC3)O2)n[nH]1 (stereo not drawn)	-0.3	-8.9	1.4	-0.1	.	.
CNCCCC1c2ccccc2C=Cc2ccccc21	10.5*!	4.5	1.9	0.3	0.4	1.8
Cc1cccc(C2=N/C(=C\c3ccc(I)o3)C(=O)O2)c1	5.3*	-10.5	7.5	-0.1	0.1	-0.7
CCCN1CCN(C(=S)NCCc2ccc(OC)c(OC)c2)CC1	5.5*	5.4	0.9	0.0	0.3	-3.9
CC(C)N(CCNc1nc(Nc2cccc(N(C)C)c2)nc2c1ncn2-c1ccsc1)C(C)C	5.7*	8.7	1.9	0.0	-0.8	-13.2
CCCCC/C=C/C=C1/C(=O)C[C@H](O)[C@@H]1C/C=C\CCCC(=O)O	5.6*	14.9	.	.	-0.4	-8.7
O=C(c1ccccc1O)N1CCc2nc3ncccc3cc2C1	-0.8	8.7	3.8	0.2	.	.
Cc1ccc(N2C(=O)CN(S(C)(=O)=O)CC2(C)C(=O)NC2CCCCC2)cc1C (stereo not drawn)	5.1*	2.5	0.9	-0.2	0.8	-9.1
Cc1cccc(CCNC(=O)NCc2noc3ccccc23)c1	14.5*	-4.6	-14.2	0.0	0.3	-1.4
Cc1c(C(=O)NC(C)C)sc2ncn(CC(=O)N3CCCCC3C)c(=O)c12 (stereo not drawn)	0.1	6.6	0.2	-0.1	.	.
Cc1ccc(C(=O)CSc2nnc(-c3ccccc3N)n2C)cc1	5.9*	-3.7	-10.2	0.0	0.0	-7.1
CCCCC1=CC2=CC(=O)C(C)(OC(=O)CCc3ccccc3)C(=O)C2=CO1 (stereo not drawn)	8.4*	3.1	.	-0.1	0.1	4.1
Cc1nc2ncnn2c(N2CCC(C(=O)Nc3ccc(F)cc3)CC2)c1C	5.4*	-11.3	8.4	-0.3	0.2	8.6
N#C/C(=C\c1ccco1)c1nc(-c2ccc([N+](=O)[O-])cc2)cs1	-0.4	12.7	10.8	0.2	.	.
C=CCOc1ccc(/C=C2/C(=N)N3C(=NC2=O)SN=C3S(=O)(=O)C(C)C)cc1OC	-0.6	2.2	-5.1	-0.2	.	.
COc1ccc(CN2CCN(c3ccc([N+](=O)[O-])cc3)CC2)cc1O	6.7*	49.5	36.4*	0.1	0.2	18.2
COC(=O)c1c(C)oc2c1cc(NS(=O)(=O)c1ccccc1)c1ccccc12	1.7	0.3	4.5	0.0	.	.
SMILES	GPR151 ag	MITF primary	TEAD-YAP block	FBW7 activator	GPR151 confirm	GPR119 counter
Cc1ccc(N2C(=O)N(CC(=O)Nc3ccccc3OC(F)F)C(=O)C2C)cc1 (stereo not drawn)	0.8	13.1	-8.1	0.2	.	.
O=C1NC(=S)NC(=O)C1=Cc1ccc(-c2ccc(N3CCCCC3)c([N+](=O)[O-])c2)o1	12.0*	34.2	-51.3	-0.1	-0.2	0.4
Cc1nc2c(C(=O)N3CCN(c4cccc(Cl)c4)CC3)cnn2c(C)c1Cc1ccccc1Cl	5.3*	1.9	12.3	0.0	-0.5	-4.8
O=C(NCc1cccnc1)c1ccc(N2CCC(NCc3cc4ccccc4[nH]3)CC2)cc1	0.5	11.5	-4.4	0.0	.	.
CC(C)=CCN1CCc2nnc(CNC(=O)c3ccccn3)n2CC1	0.0	2.6	0.2	0.0	.	.
CCCCCCCC/C=C\CCCCCC(=O)O	8.7*	9.0	.	.	-0.1	6.7
CCCNC(=O)c1sc(N)c(C(=O)OC)c1C	0.6	-3.1	-10.5	-0.1	.	.
COc1cccc(CC2(C3CCN(Cc4ccccc4F)CC3)NC(=O)N(C)C2=O)c1 (stereo not drawn)	5.0*	1.2	8.0	-0.3	0.7	4.1
FC(F)(F)c1ccc(Cn2cnc3c(NCc4nc5ccccc5[nH]4)nc(Nc4ccc5ncccc5c4)nc32)cc1	-0.3	5.0	-5.8	0.9	.	.
CC(C)n1cnc2c(NCCc3ccc(O)cc3)nc(-c3ccccc3)nc21	-1.1	2.3	14.9	-0.1	.	.
COc1ccccc1C(=O)NCCN=C1NS(=O)(=O)c2ccccc21	-0.8	10.6	3.8	0.1	.	.
CN(C)c1cccc(Nc2cc(Nc3ccc(N4CCOCC4)cc3)ncn2)c1	5.2*	0.8	-8.5	-0.2	-0.1	17.7
COc1ccc(C(=O)Oc2ccc(C=C3C(=O)NC(=S)NC3=O)cc2)cc1	0.2	11.9	-2.4	0.0	.	.
C=CCOc1nc2c(c(=O)n(C)c(=O)n2C)n1Cc1ccc(Cl)c(Cl)c1	-0.9	-1.4	-0.3	0.0	.	.
O=C(CN1CCN(C(c2ccccc2)c2ccccc2)CC1)NCc1cccs1	-0.5	35.0	-4.9	-0.3	.	.
CCn1c2ccccc2c2cc(CN3CCN(Cc4ccc5c(c4)c4ccccc4n5CC)CC3)ccc21	-0.3	7.7	0.5	0.0	.	.
O=C(Nc1cccc(Cl)c1)O/N=C\c1ccncc1	5.2*	-0.7	-10.5	0.0	-0.7	2.0
COc1ccc(C(=O)Nc2cc(C(=O)O)cc(C(=O)O)c2)cc1[N+](=O)[O-]	0.1	-0.8	4.2	0.1	.	.
CCOC(=O)Cn1c(=O)oc2cc(S(=O)(=O)Nc3ccccc3CC)ccc21	1.0	-1.2	0.2	0.1	.	.
Cc1ccc(CCNC(=O)NCc2noc3ccccc23)cc1	-1.3	0.3	-12.4	-0.1	.	.
Cc1cccc(NC(=O)C(=O)NC2CCCCC2)c1	5.5*	0.2	-27.1	0.1	-2.6	-20.9
Cc1ccccc1-c1nc(CSCC(=O)N2CCOCC2)c(C)o1	0.7	-2.6	11.8	-0.1	.	.
CC(C)(C)N1C(=O)c2ccc(C(=O)Nc3ccc([N+](=O)[O-])cc3Cl)cc2C1=O	6.6*	4.1	3.6	0.0	0.3	-0.4
O=C(NCCN1CCOCC1)c1nn2c(c1Cl)NC(c1ccc(Br)cc1)CC2C(F)(F)F (stereo not drawn)	-0.2	-2.4	-2.0	0.0	.	.
